Each structure is given as a SMILES string. Unmarked numbers belong to inactive results.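 The calls were made as follows: active = RAM network inhibition above 8.4% in each of two replicates, 3 SD over the compound average; inconclusive = above 8.4% inhibition in only one replicate; inactive = 8.4% inhibition or less in each replicate.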

The assay is described as follows: RAM signaling pathway blockade in yeast – S. cerevisiae, Pdr1DBD-CYC8 efflux-inhibited sensitized strain, primary screen (AID 1298).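 Also: 0% = DMSO untreated cells without growth and 100% = 10 µM 1-NA-PP1 full growth; higher means more yeast growth rescued from 5-FOA killing.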 Conditions: S. cerevisiae cbk1-as DSE1-URA3 strain, 5-FOA growth OD615, 2 d; at 50 µM; active compounds read high.
As to `CCCCOC(=O)c1ccc(NC(=O)CSCc2n[nH]c(=O)[nH]2)cc1`, the RAM network inhibition is 1.48%.
The figure for `CCNc1nc(NCC)nc(-n2nc(C)cc2C)n1` is 0.75%; for `CCOC(=O)c1cc(NC(=O)NCc2ccco2)c(C)nc1C` it is 4.38%.
As to `COc1cc2c(=O)n(Cc3ccccc3)c(=O)n(CC(=O)NCC3CCCO3)c2cc1OC` (stereo not given), the RAM network inhibition is 3.29%.
The figure for `CCC(CO)N=CC1=C(O)CC(C)(C)CC1=O` (stereo not given) is 0.21%; for `COC(=O)CCSCC(=O)Nc1nnc(C)s1` it is 0.66%; for `COc1cc(OC)nc(NC(=O)C(C)C)n1` it is 4.06%.
`CC(NC(=O)c1ccco1)C(c1cccs1)N1CCOCC1` (stereo not given): the RAM network inhibition was 1.38%.
`CCn1ccnc1C(O)c1cccc(OC)c1OC` (stereo not given): the RAM network inhibition was 3.57%.
For `Cc1cc(C)nc(SCC(=O)Oc2ccc3oc(=O)cc(C)c3c2)n1`, the RAM network inhibition was 3.39%.
With `CCCCCn1c(N(C)Cc2ccccc2)nc2c1c(=O)[nH]c(=O)n2C` the figure was 1.07%; with `Cc1cc(C)cc(-n2cc3c(=O)n(C)c(=O)n(C)c3c2)c1`, 2.55%.
The figure for `O=C(C1CC(=O)N(C2CCCC2)C1)N1CCN(c2ccc(F)cc2)CC1` (stereo not given) is 2.53%; for `COC(=O)C1=CN(C)C=C(C(=O)OC)C1c1ccsc1` it is 0.41%; for `CCCC(=O)c1c(NC)cc(C)oc1=O` it is 3.99%.
The figure for `CCOc1cccc(C2c3c(oc4ccccc4c3=O)C(=O)N2c2ccccn2)c1` (stereo not given) is 2.56%.
For `CN(C)CCNC(=O)c1ccc2c(c1)N(Cc1ccc(F)cc1)CCS2`, the RAM network inhibition was 0.57%.
With `COc1ccc2cc(CCNC(=O)C3CCCC3)c(=O)[nH]c2c1` the figure was 0.21%; with `Cc1cc(C(=O)CN2CC(C)OC(C)C2)c(C)n1-c1ccccc1` (stereo not given), 7.04%.
Regarding `Cc1ccc2oc(=O)c3cc(C(=O)NCc4ccco4)sc3c2c1`, the RAM network inhibition is 2.71%.
The figure for `C1CCc2c(nc3nnnn3c2N2CCOCC2)C1` is 5.8%; for `Cc1ccc(C(=O)NCc2ccc(Cl)c(Cl)c2)o1` it is 1.28%; for `O=C(NC1CCN(C(=O)N2c3ccccc3Sc3ccccc32)CC1)c1ccco1` it is 4.1%.
For `O=C(O)CCC(C(=O)O)n1c(O)c(C2=c3ccccc3=NC2=O)sc1=S` (stereo not given), the RAM network inhibition was -0.11%.
As to `Cc1cc(C(=O)N2CCN(S(C)(=O)=O)CC2)sc1-c1ccccc1`, the RAM network inhibition is 6.22%.
With `O=c1[nH]c2ccccc2n1Cc1ccc(F)cc1` the figure was -0.05%; with `COC(=O)CCc1n[nH]c(=O)[nH]c1=O`, -0.87%.
With `COc1ccc(C(=S)N(C)C)cc1OC` the figure was 1.53%; with `CCCCn1c(CNC(=O)C(C)(C)C)nc2ccccc21`, 5.15%.
As to `C/C(NCCN1CCOCC1)=C(\C#N)C(N)=O`, the RAM network inhibition was 7.19%.
On to `O=C(Nc1ccc(Br)cc1F)C1CCCN(S(=O)(=O)c2cnc[nH]2)C1` (stereo not given), for which the RAM network inhibition is 5.06%.
As to `CCN1CCN(C(=O)Cn2ncc3c2-c2ccccc2OC3)CC1`, the RAM network inhibition was 2.81%.
Regarding `CC1CCc2nn(CC(=O)N3CCCCCC3)cc2C1` (stereo not given), the RAM network inhibition is 1.06%.
As to `Nc1nnc(N2CCc3ccccc32)s1`, the RAM network inhibition is 0.42%.
`COc1ccc(-c2nnc(SCC(=O)Nc3cc(F)ccc3C)o2)cc1`: the RAM network inhibition was 0.58%.
For `CCc1nnc(NC(=O)CSc2nc3c(c(=O)n2CC)SC(C)C3)s1` (stereo not given), the RAM network inhibition was 6.11%.
Consider `O=C(O)CCc1nnc2n(Cc3ccc(F)cc3)c(=O)c3ccccc3n12`, for which the RAM network inhibition was 1.56%.
For the compound `CC(=O)NCCc1cc2ccc(C)c(C)c2[nH]c1=O`, the RAM network inhibition is 0.37%.
In the case of `O=C(Cn1c(=O)oc2cc(S(=O)(=O)N3CCCC3)ccc21)N1CCN(c2ccccn2)CC1`, the RAM network inhibition is 6.22%.
With `COc1ccc(-c2cn3c(C)c(C(=O)NC(C)(C)C)sc3n2)cc1` the figure was 1.82%.

The record behind these values is PubChem BioAssay.
